The full data set covers some 7,900 targets. This sample favours those with a hit. About 0.6% of all pairs of compound and target were hits.
compound: COc1cc(Nc2ncc3c(n2)-c2ccc(Cl)cc2C(c2c(F)cccc2OC)=NC3)ccc1C(=O)O [alisertib]; assay: log2 fold change, soluble protein after heating vs DMSO (PISA); higher = thermal stabilisation; K562 cells, 10 uM, 30 min; active = over 0.2 and 3.5 SD of the protein, either way, in both replicates (recomputed)
In short: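 K562 cells at 2×10^6 cells/mL were treated with 10 μM compound for 30 min. Aliquots were heated for 3 min across 48°C-58°C, pooled, and extracted in PBS with 0.5% NP-40 at 4°C; soluble protein was the supernatant after 21,000xg for 90 min. Soluble protein was quantified by TMTpro 16plex LC-MS/MS with channel sums equalised, and reported as log2 fold change in thermal stability against DMSO controls, with values from duplicates.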

UniProt P78383, sequence (P78383 whole entry, looked up): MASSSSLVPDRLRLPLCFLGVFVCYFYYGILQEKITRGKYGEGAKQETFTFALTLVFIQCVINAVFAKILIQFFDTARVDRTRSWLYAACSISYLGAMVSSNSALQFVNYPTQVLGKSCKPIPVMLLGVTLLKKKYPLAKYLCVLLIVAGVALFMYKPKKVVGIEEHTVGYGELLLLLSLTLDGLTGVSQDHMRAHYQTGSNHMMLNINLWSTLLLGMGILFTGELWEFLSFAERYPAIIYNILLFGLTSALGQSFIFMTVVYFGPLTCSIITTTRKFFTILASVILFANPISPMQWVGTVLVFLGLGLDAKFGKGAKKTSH
UniProt Q9Y6J9, sequence (Q9Y6J9 whole entry, looked up): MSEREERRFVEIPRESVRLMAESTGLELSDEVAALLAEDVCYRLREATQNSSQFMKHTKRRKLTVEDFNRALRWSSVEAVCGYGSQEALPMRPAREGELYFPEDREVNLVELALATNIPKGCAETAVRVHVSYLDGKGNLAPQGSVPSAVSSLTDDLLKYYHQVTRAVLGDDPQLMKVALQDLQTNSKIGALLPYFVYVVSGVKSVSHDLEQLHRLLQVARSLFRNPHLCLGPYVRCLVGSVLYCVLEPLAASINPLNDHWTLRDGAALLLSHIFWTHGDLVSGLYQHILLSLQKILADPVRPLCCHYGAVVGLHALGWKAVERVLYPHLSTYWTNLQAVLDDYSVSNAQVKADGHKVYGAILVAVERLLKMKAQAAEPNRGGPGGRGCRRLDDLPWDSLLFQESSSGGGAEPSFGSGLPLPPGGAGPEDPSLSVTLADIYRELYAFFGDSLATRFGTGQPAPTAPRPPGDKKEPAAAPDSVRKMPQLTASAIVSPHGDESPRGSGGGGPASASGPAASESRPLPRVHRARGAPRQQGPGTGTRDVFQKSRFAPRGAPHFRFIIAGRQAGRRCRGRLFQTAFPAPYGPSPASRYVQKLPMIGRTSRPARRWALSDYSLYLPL
UniProt P23497, sequence (P23497 whole entry, looked up): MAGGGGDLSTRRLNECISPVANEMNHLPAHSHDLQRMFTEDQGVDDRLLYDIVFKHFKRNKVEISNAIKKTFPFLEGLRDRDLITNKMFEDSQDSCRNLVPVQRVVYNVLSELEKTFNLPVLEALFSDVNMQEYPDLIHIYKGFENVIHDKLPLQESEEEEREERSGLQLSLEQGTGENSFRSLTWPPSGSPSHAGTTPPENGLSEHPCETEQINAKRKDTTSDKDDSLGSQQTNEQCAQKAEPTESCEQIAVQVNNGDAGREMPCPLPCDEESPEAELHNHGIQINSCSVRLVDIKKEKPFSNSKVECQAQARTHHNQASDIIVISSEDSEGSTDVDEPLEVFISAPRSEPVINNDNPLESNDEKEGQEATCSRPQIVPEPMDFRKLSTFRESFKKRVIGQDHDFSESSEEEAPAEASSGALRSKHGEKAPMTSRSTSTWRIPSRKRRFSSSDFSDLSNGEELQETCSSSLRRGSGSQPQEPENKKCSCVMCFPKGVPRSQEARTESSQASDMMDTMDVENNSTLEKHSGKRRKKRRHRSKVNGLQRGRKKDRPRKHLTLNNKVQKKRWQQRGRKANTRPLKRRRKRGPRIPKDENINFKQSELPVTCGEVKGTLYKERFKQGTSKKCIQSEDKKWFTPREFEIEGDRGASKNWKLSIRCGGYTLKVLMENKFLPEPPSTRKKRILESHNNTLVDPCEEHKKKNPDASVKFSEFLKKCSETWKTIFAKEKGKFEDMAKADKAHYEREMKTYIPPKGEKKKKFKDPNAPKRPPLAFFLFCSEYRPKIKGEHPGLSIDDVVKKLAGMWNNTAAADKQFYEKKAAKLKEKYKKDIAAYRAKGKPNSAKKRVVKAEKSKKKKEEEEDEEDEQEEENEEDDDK
UniProt Q8NEW0, sequence (Q8NEW0 whole entry, looked up): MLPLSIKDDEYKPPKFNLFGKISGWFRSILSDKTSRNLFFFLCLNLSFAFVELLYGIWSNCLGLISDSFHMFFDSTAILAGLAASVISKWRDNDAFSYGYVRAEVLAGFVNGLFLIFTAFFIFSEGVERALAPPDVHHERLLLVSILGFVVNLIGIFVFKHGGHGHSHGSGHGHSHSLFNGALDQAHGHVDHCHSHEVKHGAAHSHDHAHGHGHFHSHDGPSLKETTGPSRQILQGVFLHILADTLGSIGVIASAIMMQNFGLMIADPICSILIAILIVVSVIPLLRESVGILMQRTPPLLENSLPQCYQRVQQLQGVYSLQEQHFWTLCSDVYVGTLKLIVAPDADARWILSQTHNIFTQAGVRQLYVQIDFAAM
UniProt Q9BW92, sequence (Q9BW92 whole entry, looked up): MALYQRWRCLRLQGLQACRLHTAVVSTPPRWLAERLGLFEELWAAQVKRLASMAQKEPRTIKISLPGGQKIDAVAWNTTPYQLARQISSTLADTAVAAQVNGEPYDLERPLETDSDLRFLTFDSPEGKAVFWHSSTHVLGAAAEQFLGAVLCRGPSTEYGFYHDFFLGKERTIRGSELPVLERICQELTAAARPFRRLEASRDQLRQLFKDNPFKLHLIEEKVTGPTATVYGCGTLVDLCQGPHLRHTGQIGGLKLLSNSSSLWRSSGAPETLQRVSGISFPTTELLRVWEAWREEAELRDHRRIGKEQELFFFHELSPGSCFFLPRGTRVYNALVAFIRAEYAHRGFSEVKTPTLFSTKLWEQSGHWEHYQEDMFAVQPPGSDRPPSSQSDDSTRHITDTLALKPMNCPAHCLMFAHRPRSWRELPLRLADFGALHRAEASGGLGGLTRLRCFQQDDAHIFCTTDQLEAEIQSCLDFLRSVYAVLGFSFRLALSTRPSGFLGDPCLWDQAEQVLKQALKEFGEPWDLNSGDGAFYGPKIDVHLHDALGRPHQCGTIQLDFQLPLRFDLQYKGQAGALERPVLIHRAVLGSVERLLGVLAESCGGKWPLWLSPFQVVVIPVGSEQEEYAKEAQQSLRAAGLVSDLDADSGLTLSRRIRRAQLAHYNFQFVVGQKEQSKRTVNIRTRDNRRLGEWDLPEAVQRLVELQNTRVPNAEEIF
UniProt Q8N5G0, sequence (Q8N5G0 whole entry, looked up): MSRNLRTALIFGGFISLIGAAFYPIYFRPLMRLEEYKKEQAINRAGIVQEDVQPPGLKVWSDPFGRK
UniProt O15400, sequence (O15400 whole entry, looked up): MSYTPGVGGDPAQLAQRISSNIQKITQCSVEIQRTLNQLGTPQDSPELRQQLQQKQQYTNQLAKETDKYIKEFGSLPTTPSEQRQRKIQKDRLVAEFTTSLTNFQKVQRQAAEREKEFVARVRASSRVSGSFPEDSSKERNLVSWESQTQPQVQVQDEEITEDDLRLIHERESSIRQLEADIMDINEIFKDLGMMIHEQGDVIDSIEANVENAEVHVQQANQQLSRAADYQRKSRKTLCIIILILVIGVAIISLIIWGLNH
UniProt Q9NS93, sequence (Q9NS93 whole entry, looked up): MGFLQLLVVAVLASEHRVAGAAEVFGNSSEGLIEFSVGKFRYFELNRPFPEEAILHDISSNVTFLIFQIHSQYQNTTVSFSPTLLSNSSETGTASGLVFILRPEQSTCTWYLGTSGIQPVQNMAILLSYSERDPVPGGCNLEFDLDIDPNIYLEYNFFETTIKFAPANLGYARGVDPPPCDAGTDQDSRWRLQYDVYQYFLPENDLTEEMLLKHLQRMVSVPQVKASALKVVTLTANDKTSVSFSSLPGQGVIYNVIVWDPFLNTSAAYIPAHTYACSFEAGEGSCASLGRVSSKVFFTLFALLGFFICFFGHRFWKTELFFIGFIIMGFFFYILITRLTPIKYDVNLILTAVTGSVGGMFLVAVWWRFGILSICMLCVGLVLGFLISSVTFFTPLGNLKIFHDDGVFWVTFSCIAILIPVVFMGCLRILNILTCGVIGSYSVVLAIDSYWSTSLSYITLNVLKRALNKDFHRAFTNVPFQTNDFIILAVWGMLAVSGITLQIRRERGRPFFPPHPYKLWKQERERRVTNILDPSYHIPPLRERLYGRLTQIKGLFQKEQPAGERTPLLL
UniProt Q9Y5J6, sequence (Q9Y5J6 whole entry, looked up): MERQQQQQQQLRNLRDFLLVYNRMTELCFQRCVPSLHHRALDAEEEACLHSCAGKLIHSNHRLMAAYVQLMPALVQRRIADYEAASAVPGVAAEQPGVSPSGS
UniProt Q92844, sequence (Q92844 whole entry, looked up): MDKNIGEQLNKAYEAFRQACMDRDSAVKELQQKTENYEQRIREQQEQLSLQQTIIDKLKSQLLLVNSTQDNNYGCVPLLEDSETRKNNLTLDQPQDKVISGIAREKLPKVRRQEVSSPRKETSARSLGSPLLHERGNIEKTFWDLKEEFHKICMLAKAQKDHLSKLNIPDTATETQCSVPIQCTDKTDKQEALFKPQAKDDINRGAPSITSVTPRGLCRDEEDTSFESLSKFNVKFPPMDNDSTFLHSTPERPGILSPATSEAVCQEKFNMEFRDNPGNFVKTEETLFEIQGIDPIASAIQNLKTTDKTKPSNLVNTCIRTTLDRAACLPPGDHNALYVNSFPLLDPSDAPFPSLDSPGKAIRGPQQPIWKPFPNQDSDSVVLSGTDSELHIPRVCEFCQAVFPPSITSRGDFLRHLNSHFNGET

log2 fold change, inactive:
STAM2 (UniProt O75886) 0.015
SP100 isoform 4 (UniProt P23497) -0.026
TM7SF3 (UniProt Q9NS93) -0.217
TIMM10B (UniProt Q9Y5J6) -0.205
TLK1 (UniProt Q9UKI8) -0.023
SLC30A7 (UniProt Q8NEW0) -0.019
TAF6L (UniProt Q9Y6J9) -0.13
SLC35B1 isoform 2 (UniProt P78383) -0.232
STX7 (UniProt O15400) -0.048
TARS2 (UniProt Q9BW92) -0.021
SUPT5H (UniProt O00267) -0.003
SMIM20 isoform 2 (UniProt Q8N5G0) -0.056
TANK (UniProt Q92844) -0.028

Reference: the supplement of paper PMC10849652
